38 compounds from PubChem BioAssay AID602244 (Sanford-Burnham Center for Chemical Genomics, 2012) can be followed below.

In all, about 360,000 compounds went through this assay and about 1,300 (0.36%) were called active. Shown is part of a subset that was picked to be rich in actives. Values without a mark were called inactive. No stated cut-off is given here; in the data, active means inhibition above about 34% (passing the limit was not always enough); inactive means the rest.

The assay deals with C-X-C chemokine receptor type 6 (Homo sapiens) (UniProt O00574). Kind of assay: CXCR6 receptor inhibitors, primary screen, cell-based, beta-arrestin, luminescence, CHO-K1 PathHunter, 1536-well (AID 602244).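 Further: antagonist mode with CXCL16 agonist at 10 nM final; 0% = 10 nM CXCL16 with DMSO and 100% = unstimulated wells without agonist.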 To be noted: at 20 µM, hits give high values.
Chain of C-X-C chemokine receptor type 6 (Homo sapiens) (O00574 whole entry, looked up): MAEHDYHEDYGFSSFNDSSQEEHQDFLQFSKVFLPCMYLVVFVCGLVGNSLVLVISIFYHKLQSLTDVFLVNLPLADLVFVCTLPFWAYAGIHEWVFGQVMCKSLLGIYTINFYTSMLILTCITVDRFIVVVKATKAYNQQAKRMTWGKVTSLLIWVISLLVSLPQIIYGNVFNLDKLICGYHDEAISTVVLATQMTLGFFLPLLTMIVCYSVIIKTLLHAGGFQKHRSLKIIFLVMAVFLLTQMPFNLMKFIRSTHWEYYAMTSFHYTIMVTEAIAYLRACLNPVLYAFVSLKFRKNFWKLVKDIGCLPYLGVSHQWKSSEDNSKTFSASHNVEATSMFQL
With `CC(C)Cc1cc(C(=O)NCCc2ccccc2)no1`, the inhibition (as a rule, the drop in the measured response relative to a control, in per cent) was 1.7%. The same measure for `Cc1ccc(-c2ccnc3[nH]n(-c4ccccc4)c(=O)c23)cc1`: 12.9%. In the case of `O=c1ccc2c(-c3ccccc3S(=O)(=O)O)c3ccc(O)c(O)c3oc-2c1O`, the inhibition is 47.9% (active).

In the case of `COCCCNC(=S)NC(=O)c1ccc([N+](=O)[O-])cc1`, the inhibition was 75% (active). In the case of `CCCNC(=O)C1(C)CCN(C(=O)c2cc(F)ccc2C)C1` (stereo not drawn), the inhibition is 0.9%.

In the case of `O=C(CCS(=O)(=O)c1ccccc1)Nc1nc2c(s1)CCCC2`, the inhibition was -0.7%. The same measure for `CCCCCCCCCCOC(=O)Cn1c(COc2cccc(OC)c2)[n+](C)c2ccccc21`: 47.7% (active). On to `CCCCOc1ccc(C(=O)NCC(=O)OCC(=O)c2c(N)n(C)c(=O)n(C)c2=O)cc1`, for which the inhibition is 2.3%.

As for `COc1cc(NC(=O)C2CCN(c3cnccn3)CC2)cc(OC)c1`, the inhibition is -10.3%.

Regarding `COc1cc(C(C)=O)ccc1OC(=O)CN1C(=O)c2ccccc2C1=O`, the inhibition was 1.2%. Take `O=C(NCc1ccccc1)C1=C[C@@H](C2CCCCC2)C[C@@H](OCc2ccc(CO)cc2)O1`: the inhibition is 6.4%. Take `CCc1noc(C)c1C(=O)N1CCCSC1=Nc1ccccc1OC`: the inhibition is -1.3%. The same measure for `CC(Oc1cccc(Cl)c1)C(=O)Nc1ccc(S(=O)(=O)Nc2ncccn2)cc1` (stereo not drawn): -1.1%; for `CC1(C(=O)NCCc2c[nH]c3ccccc23)C=CC2(CCCCC2)N1C(=O)c1ccccc1` (stereo not drawn): -1.9%; for `CCOn1c(=O)c(=O)n(O)c2ccccc21`: 3.7%. The same measure for `CCc1cc2c(=O)n(-c3ccccc3)c(SCC(=O)O)nc2s1`: -2%; for `O=C(CSc1nc2cc3c(cc2c(=O)n1CCC1=CCCCC1)OCO3)NCc1ccco1`: 6.1%. Consider `CCOC(=O)C1CCN(C(=O)c2oc3ccc(S(=O)(=O)N4CCCCCC4)cc3c2C)CC1`, for which the inhibition was -3.5%.

As to `COc1ccc(CNC(=O)[C@@H]2CC=C[C@@H]3CCN(C4CC4)C(=O)[C@@H]32)cc1`, the inhibition was -0.1%. In the case of `CC1(C)OC(=O)C2=C(C[C@@H](C3CCCCC3)O[C@@H]2c2ccc(Cl)cc2)O1`, the inhibition was 8.1%. The same measure for `COc1cccc(NC(=O)Cn2c3ccc(F)cc3c3nc4n(c(=O)c32)CCS4)c1`: 4.8%; for `CCCNC(=O)c1cc(C2CCCN(C(=O)c3ccc4c(c3)CCO4)C2)on1` (stereo not drawn): -0.8%; for `CN1CCC(N(C)S(=O)(=O)c2ccc(NC(=O)c3cccc(C#N)c3)cc2)CC1`: -0.9%. With `COc1cccc(NC(=O)C(=O)c2cn(CC(=O)N3CCOCC3)c3ccccc23)c1`, the inhibition is 6%. Turning to `CCN(CC)CCCNC(=O)CCn1nc(-c2ccc(Cl)cc2)ccc1=O`, the inhibition was 2.5%. As to `CCCNC(=O)c1cnc(-c2ccccc2)nc1-c1ccccc1`, the inhibition was 12%. Turning to `CC1=C/C(=N\OS(=O)(=O)c2ccccc2)C=CC1=O`, the inhibition was 62% (active).

Consider `CS(=O)(=O)c1ccc(Cl)c(NC(=O)COC(=O)c2cccc(S(=O)(=O)N3CCCC3)c2)c1`, for which the inhibition was 8.6%. The same measure for `COc1ccc(C2NC(=O)C(=O)/C2=C(\O)c2ccc(Cl)cc2)cc1OC` (stereo not drawn): 0.4%. The same measure for `Oc1ccc2ccccc2c1N=Nc1nccs1`: 65.1% (active); for `CCCc1cc(=O)oc2c(C)c(OC(C)C(=O)NCC(O)c3ccccc3)ccc12` (stereo not drawn): 2.9%. Turning to `C=CCOc1ccc(Cl)cc1CNCCCN1CCOCC1`, the inhibition was -3%.

As to `O=C(CNc1ccccc1N1CCCC1=O)Nc1cc(Cl)ccc1-n1cncn1`, the inhibition is -1%. Consider `O=C(COc1cccc2c1CCNC2=O)NC1CCCCC1`, for which the inhibition was -2.3%. Turning to `NC(=O)C1=C[C@@H](c2ccc3c(c2)OCO3)C[C@@H](OCCCCO)O1`, the inhibition is 1.5%. The same measure for `O=C(NCCCc1ccccc1)c1cc(COc2c(F)cccc2F)on1`: 7.9%; for `C=CCC1(C#N)C(=S)NC(C)=C(C(=O)OCC)C1c1ccccc1` (stereo not drawn): -3.2%; for `O=C(c1ccc(Cl)c(S(=O)(=O)N2CCCCCC2)c1)N1CCN(c2ccc(O)cc2)CC1`: -20.6%.
